# Compound activity deposited in PubChem by The Scripps Research Institute Molecular Screening Center.
# Shown is part of a subset that was picked to be rich in hits.
# TbREL1 inh: TbREL1 inhibition, primary screen. P86926. TbREL1 RNA ligation, FRET fluorescence. inhibition, % at 9.66 µM. actives 0.49% (n = 89,000). AID 1117264;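 active = inhibition above the mean inhibition across all screened compounds plus 3 SD, cut at about 11% in these data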;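 also: 0% = plate median of test wells and 100% = NSC42067 control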
# Target sequence (P86926 whole entry, looked up): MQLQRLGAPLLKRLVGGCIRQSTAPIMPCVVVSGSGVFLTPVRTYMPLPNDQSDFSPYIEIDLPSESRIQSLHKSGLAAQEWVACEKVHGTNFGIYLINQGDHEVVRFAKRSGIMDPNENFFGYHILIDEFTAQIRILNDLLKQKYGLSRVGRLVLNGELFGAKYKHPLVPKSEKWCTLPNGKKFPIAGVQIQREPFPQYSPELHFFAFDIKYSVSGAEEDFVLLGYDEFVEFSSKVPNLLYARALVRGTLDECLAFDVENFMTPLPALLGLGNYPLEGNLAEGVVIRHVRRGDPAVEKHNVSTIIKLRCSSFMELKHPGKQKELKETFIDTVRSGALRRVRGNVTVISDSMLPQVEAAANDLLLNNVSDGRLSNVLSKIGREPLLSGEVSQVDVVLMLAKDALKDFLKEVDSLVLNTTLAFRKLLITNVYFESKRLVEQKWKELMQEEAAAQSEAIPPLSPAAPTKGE
# TbREL1 confirm: TbREL1 inhibition, confirmation; shares compounds with TbREL1 inh; TbREL1 RNA ligation, FRET fluorescence; inhibition, % at 9.66 µM; actives 37% (n = 390); AID 1117282;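 active = mean inhibition across replicates above a set limit taken from the earlier primary screen, cut at about 11% in these data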;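 also: 0% = REL1 with substrate and DMSO and 100% = REL1 plus control inhibitor NSC42067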
# Starred values were filed as active, the others as inactive.
SMILES,TbREL1 inh,others
CS(=O)(=O)c1ccc(C(=O)Nc2nc(-c3ccco3)c(-c3ccco3)s2)cc1,82*,TbREL1 confirm=6
CCN=C1NC(c2ccccc2C(F)(F)F)C(C(=O)OC)=C(C)N1Cc1ccc(C(F)(F)F)cc1 (centres undefined),12*,TbREL1 confirm=17*
COc1ccc(-n2c(SCC(=O)NNC(=S)Nc3ccccc3)nc3ccccc3c2=O)cc1,-5,
CN1C(=O)C(=O)N2C(=C[C@]3(c4c[nH]c5ccccc45)c4ccccc4N[C@H]23)C1=O,2,
CC1(C(=O)NCc2ccc(F)c(F)c2)Cc2c(-c3cccc(C(N)=O)c3)ccnc2O1 (centres undefined),-6,
O=C(O)CCN1C(=O)/C(=C/c2cccc(OCc3ccc(F)cc3)c2)SC1=S,-3,
CCC(C)NC(=O)C1CCN(S(=O)(=O)c2ccc3[nH]c(=O)oc3c2)CC1 (centres undefined),12*,TbREL1 confirm=25*
O=C1CCC[C@H]2C[C@H](NCc3ccccc3Cl)CC[C@]23CCCN13,-3,
COc1cccc(OC)c1OCCCSc1nc(C)cc(=O)[nH]1,4,
C=C1[C@H](C)CN(S(=O)C(C)(C)C)[C@H]1CCO (some centres undefined),7,
Cc1cc(Cl)c(OCCCn2cncn2)c(Br)c1,-1,
Cc1ccc(-c2nnc3n2N=C(c2ccc(-c4ccccc4)cc2)CS3)cc1,27*,TbREL1 confirm=3
COc1ccc(-c2cn3nc(C)c(C)nc3n2)cc1OC,2,
CC(=O)c1ccc(NS(=O)(=O)c2ccccc2)cc1,5,
COc1ccc2c3c([nH]c2c1)C1=NCC[C@]12c1ccccc1N=CN2CC3,0,
CCOc1ccc(N(CC(=O)Nc2c(C)n(C)n(-c3ccccc3)c2=O)S(=O)(=O)c2ccc(C)c(C)c2)cc1,-2,
Nn1c(SCC(=O)Nc2ccccc2-c2ccccc2)nnc1-c1n[nH]c2c1CCC2,7,
Cc1cccc(NCC(=O)N/N=C/c2cccc(Br)c2)c1,12*,TbREL1 confirm=-1
COC(=O)C1=C(C)N(Cc2ccccc2C(F)(F)F)C(=NCc2ccccc2)NC1c1ccc(Cl)cc1 (centres undefined),14*,TbREL1 confirm=16*
COC(=O)C1=C(C)N(C)C(=NCc2ccccc2C(F)(F)F)NC1c1ccc(Cl)cc1 (centres undefined),13*,TbREL1 confirm=7
O=C(Nc1nnc(-c2cccnc2)s1)c1cnc2ccccc2c1,-2,
Cc1ccccc1NC(=O)c1ccccn1,1,
Cc1ccc2nc(-c3ccc(NC(=O)CSc4nnc(-c5cc(C)[nH]n5)n4N)cc3)sc2c1,7,
CC(C)(C)OC(=O)C1[C@H](O)C=CC[C@H]1S(=O)c1ccccc1 (some centres undefined),3,
NS(=O)(=O)c1ccc(F)c(C(=O)O)c1,3,
SMILES,TbREL1 inh,others
Cc1nn(C(=O)Cn2cc([N+](=O)[O-])cn2)c(C)c1Cl,11*,TbREL1 confirm=4
Cc1ccc(OCCOc2c(Cl)cc(Cl)cc2Cl)c([N+](=O)[O-])n1,3,
O=C(Cn1nnc(-c2ccccc2F)n1)Nc1ccc(Cl)cc1,7,
CCC(C)NC(=O)CNc1nnnn1-c1ccccc1 (centres undefined),0,
O=C(CN(Cc1ccc(F)cc1)C(=O)CNS(=O)(=O)c1ccc(F)cc1)NCc1ccco1,-4,
O=C(CN1CCC(NC(=O)NC2CCCC2)CC1)Nc1ccc2c(c1)OCCO2,1,
O=C(CSc1nnc(-c2ccccn2)n1-c1ccc(Cl)cc1)Nc1ccc(S(=O)(=O)Nc2nccs2)cc1,-3,
CCCc1nc2c(=O)n(C)c(=O)nc-2n(C)n1,61*,TbREL1 confirm=86*
CC1CCN(C2CCN(S(=O)(=O)c3ccc(C(F)(F)F)cc3)CC2)CC1,24*,TbREL1 confirm=0
C[C@H]1[C@@H](OC(=O)N2CCOCC2)CC[C@@]23CCCN2C(=O)CCC[C@@H]13,-2,
CC(C)(C)C(=O)NC1CCCCN(Cc2ccc(Cl)cc2)C1=O (centres undefined),-3,
Cc1ccc(CSc2nnc(-c3n[nH]c4c3CCC4)n2N)cc1,2,
CCN(CC)S(=O)(=O)c1ccc(C(C)NCC(=O)Nc2ccccc2C(=O)NC2CC2)cc1 (centres undefined),1,
COc1ccc(-c2noc(C3CCCN(C(=O)Nc4cc(C)cc(C)c4)C3)n2)cc1 (centres undefined),5,
CC(=O)c1ccc(Nc2ccc(-c3ccccc3F)nn2)cc1,13*,TbREL1 confirm=3
Cc1ccccc1CN1CCCCC(NC(=O)c2ccc(COc3ccccc3)cc2)C1=O (centres undefined),0,
Cc1ccc(C(=O)NN2C(=O)c3ccc(S(=O)(=O)c4ccc(C(=O)O)cc4)cc3C2=O)cc1,3,
COc1ccc([C@H]2OC(=O)C[C@H]2C(=O)N2CCN(c3ccccc3C(F)(F)F)CC2)cc1OC,4,
COC(=O)C1=C(C)N(Cc2ccccc2C(F)(F)F)C(=NCc2ccccc2)NC1c1cccc(F)c1 (centres undefined),15*,TbREL1 confirm=20*
O=C1C(=O)c2cccnc2-c2ncccc21,43*,TbREL1 confirm=68*
CCOC(=O)N1CCN(C(=O)CSc2cc(C)nc3c(-c4ccccc4OC)c(C)nn23)CC1,13*,TbREL1 confirm=2
COc1ccc(CN(CCN2CCOCC2)C(=O)c2cc(F)ccc2C)cc1OC,-1,
CN(C)CCCN(C(=O)c1ccc(C(=O)c2ccccc2)cc1)c1nc2c(F)cccc2s1,4,
c1ccc(CN2CCCC3CC2c2ccccc23)cc1 (centres undefined),1,
CC(C)(C)CCN1C[C@@H]2C(CNC(=O)c3cc(Cl)cc(Cl)c3)[C@@H]2C1 (some centres undefined),0,
SMILES,TbREL1 inh,others
Cc1nc(=O)c(-c2ccccc2)c(C)n1-c1ccc(C(=O)O)cc1,-2,
O=C(Nc1nc2c(s1)CCc1ccccc1-2)c1ccco1,0,
Nn1c(SCc2cccc3ccccc23)nnc1-c1cc(-c2ccc(F)cc2)n[nH]1,0,
CN(c1ccc(OCC(=O)Nc2ccc3[nH]c(=O)[nH]c3c2)cc1)S(=O)(=O)c1ccc(Cl)cc1,0,
O=C(Cn1nnc(-c2ccccc2F)n1)Nc1ccc(Cl)c(Cl)c1,7,
COC(=O)c1cc(-c2cc(Cl)cc(Cl)c2)c(=O)n2c1CCC2,2,
N#C/C(=C/c1ccc(O)c(O)c1)C(=O)NCc1ccc(Cl)cc1,46*,TbREL1 confirm=1
CC1=NN(c2ccccc2)C(=O)/C1=C\c1cc(C)n(C)c1C,-10,
O=C(Nc1ccc(Br)cc1)OCCN1CCCC12CCC(c1ccccc1)CC2 (centres undefined),3,
COC(=O)c1cc(-c2cccc3c2sc2ccccc23)c(=O)n2c1CCC2,8,
COc1cccc(OC)c1NC(=O)OC1CCC12CCC(c1ccccc1)CC2 (centres undefined),5,
COc1ccc(CNCCC(c2ccccc2)c2ccc(OC(C)C)cc2)cc1OC (centres undefined),10,
O=C(N/N=C\c1ccccn1)c1cccc(C(=O)N/N=C\c2ccccn2)n1,-7,
O=C(c1ccc2c3c(cccc13)CC2)C1CCCN(Cc2ccncc2)C1 (centres undefined),6,
